This note sets out measurements from PubChem BioAssay (NCATS).

Test [1] is described as follows: Primary qHTS for inhibitors of nuclear receptor binding SET domain protein 2 (NSD2) in an RCH-ACV wild type WT cells (2C) (AID 1645877). Also: nearly all actives have a fitted effect of over 70% in size. Also: potency is read from the fitted curve at half-maximal effect. For orientation: Quantitative high-throughput screening tests each substance at several concentrations.
For test [2], the target named is Phospholipid hydroperoxide glutathione peroxidase GPX4 (Homo sapiens) (UniProt P36969). Put plainly: Primary qHTS Assay for Inhibitors of Recombinant Selenoprotein Glutathione Peroxidase 4 (GPX4) (AID 1845192). Also: series mostly up to about 50 µM; nearly all actives have a fitted effect of over 65% in size. The gist of the method:
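qHTS, GR-coupled: GPX4 200 nM + cpd 30 min RT → GSH 1 mM, NADPH 0.5 mM, GR 100 nM → CHP 0.5 mM start; fluor 340/450 at t0 and t15 min; no-enzyme wells as control.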

For test [3], the target named is Luciferin 4-monooxygenase (Photinus pyralis) (UniProt P08659). Put plainly: Primary firefly luciferase (FLuc) qHTS assay for identification of artifact compounds. (AID 1845220). Also: nearly all actives have a fitted effect of over 60% in size. Also: potency is read from the fitted curve at half-maximal effect. The gist of the method:
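qHTS, 15 min compound preincubation with substrate (10 uM luciferin, 10 uM ATP) at RT, then 10 nM FLuc; 5 min; luminescence; % inhibition vs no-enzyme/DMSO controls, 4-parameter Hill fit.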

Test [4] in a line: Primary fluorescence-based thiol-reactive (MSTI) qHTS assay for identification of artifact compounds. (AID 1845221). Also: nearly all actives have a fitted effect of over 65% in size. Also: potency is read from the fitted curve at half-maximal effect. The gist of the method: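 A multi-concentration qHTS design tested compounds against 4 uM MSTI, pH 7.4 phosphate-buffered saline. Plates were protected from light for 1 h at room temperature before imaging fluorescence.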
In test [5] the test system is Nanoluciferase (engineered Oplophorus gracilirostris luciferase). Kind of test: Primary Nanoluciferase (NLuc) qHTS assay for identification of artifact compounds. (AID 1845222). Also: potency is read from the fitted curve at half-maximal effect. In outline: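 Luminescence read-out of secreted NLuc in S16 cell conditioned medium (1:55); compounds tested with 15 min RT preincubation, then Nano-Glo substrate 1:100, 5 min. % inhibition vs no-enzyme and DMSO controls, 4-parameter Hill fit.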

Test [6] addresses Glutathione peroxidase 1 (Homo sapiens) (UniProt P07203). Kind of test: Primary qHTS Assay for Inhibitors of Recombinant Selenoprotein Glutathione Peroxidase 1 (GPX1) (AID 1845191). Also: nearly all actives have a fitted effect of over 65% in size. Also: potency is read from the fitted curve at half-maximal effect. The gist of the method: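 GPX1 10 nM, GR 100 nM, GSH 1 mM, NADPH 0.5 mM, CHP 0.5 mM (final). 30-min cpd preincubation, RT. Ex340/Em450 read t=0, t=15 min.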
The nature of test [7]: Primary redox qHTS assay for identification of artifact compounds. (AID 1845223). In outline:
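Redox-cycling detection via DTT (250 uM final) oxidation coupled to Amplex Red (25 uM)/HRP (250 mU/mL) in HBSS. 15 min preincubation plus 30 min after DTT, room temperature. Ex/Em 525/598 nm; 4-parameter Hill fit against DMSO and 10 uM DA3003.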

Molecules are shown by their SMILES. Where “and” joins values, the source holds several entries; their conditions need not be identical. Equal entries are not always repeated. Values without a mark were called inactive. Records with an inconclusive call do not appear. Calls of active or inactive are those of the source. Calls follow the shape of the dose curve; as a rule, active = well fitted curve in the direction sought with a large enough effect; inconclusive = small, poorly fitted or top-dose-only effect, or another doubt; inactive = no such curve, though single readings can be large; an effect the other way counts as inactive or inconclusive.

Sequence of Phospholipid hydroperoxide glutathione peroxidase GPX4 (Homo sapiens) (P36969 whole entry, looked up): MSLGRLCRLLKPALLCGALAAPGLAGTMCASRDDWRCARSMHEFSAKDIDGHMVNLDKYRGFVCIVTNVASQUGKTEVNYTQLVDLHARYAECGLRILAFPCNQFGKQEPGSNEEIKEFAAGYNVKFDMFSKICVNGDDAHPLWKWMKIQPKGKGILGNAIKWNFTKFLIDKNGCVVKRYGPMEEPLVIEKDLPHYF
Sequence of Glutathione peroxidase 1 (Homo sapiens) (P07203 whole entry, looked up): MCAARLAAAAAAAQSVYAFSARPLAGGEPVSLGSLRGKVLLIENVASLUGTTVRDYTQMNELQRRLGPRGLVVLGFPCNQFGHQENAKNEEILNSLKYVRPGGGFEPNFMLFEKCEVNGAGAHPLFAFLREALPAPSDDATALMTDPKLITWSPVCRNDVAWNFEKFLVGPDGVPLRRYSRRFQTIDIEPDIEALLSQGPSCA

`COc1c/c(=C2\C=c3ccccc3=N2)[nH]/c1=C\c1[nH]c(C)cc1C`: the Potency in test [1] was 4.59 µM (active); in test [3], 3.38 µM (active); in test [4], 1.19 µM (active); in test [5] it was 10.7 µM (active). Also, the Potency result in test [2] was “inactive”.
As to `CC(C)c1ccc(CO)cc1O[C@@H]1O[C@H](CO)[C@@H](O)[C@H](O)[C@H]1O`, the Potency entry in test [1], in test [6], in test [3], in test [5] and in test [7] was “inactive” throughout. The Potency in test [4] is 13.1 µM (active).
Take `CNC(=O)c1ccccc1Nc1nc(Nc2ccc3c(c2OC)CCC[C@@H](N2CCN(CCO)CC2)C3)ncc1Cl`: the Potency in test [1] was 6.61 µM (active). Besides, the Potency entry in test [2], in test [3], in test [4] and in test [5] was “inactive” in each case.
As to `CNC(=S)NS(=O)(=O)c1cc(CCNC(=O)c2cc(Cl)ccc2OC)ccc1OC`, the Potency entry in test [1], in test [3], in test [4] and in test [7] was “inactive” throughout. For the same compound, the Potency in test [6] is 12.8 µM (active).
Turning to `CC1=CC(=O)CC(C)(CO)C1(O)/C=C/C(C)O[C@@H]1O[C@H](CO)[C@@H](O)[C@H](O)[C@H]1O` (some centres not stated), the Potency result in test [1], in test [6], in test [3], in test [5] and in test [7] was “inactive” throughout. In test [4], the Potency is 10.3 µM (active).
Take `Cn1c2ccc(F)cc2c2c(C(=O)N3CCCC3)cn(-c3ccccc3)c(=O)c21`: the Potency result in test [1], in test [3], in test [4], in test [5] and in test [7] was “inactive” each time. Further, the Potency in test [6] is 18 µM (active).
On to `CCC1C(=O)N(C)c2cnc(Nc3ccc(C(=O)NC4CCC(N5CCN(CC6CC6)CC5)CC4)cc3OC)nc2N1C(C)C` (configuration not stated), for which the Potency in test [1] was 0.0258 µM (active). Moreover, the Potency entry in test [2], in test [3], in test [4] and in test [5] was “inactive” in each case.
Turning to `O=C(NCc1ccccn1)Nc1nnc(-c2ccco2)o1`, the Potency result in test [1], in test [6], in test [3], in test [4], in test [5] and in test [7] was “inactive” throughout.
`CC1=C(COC2OC(CO)C(O)C(O)C2O)C(C(CO)C(=O)O)CC1` (configuration not stated): the Potency result in test [1], in test [6], in test [3], in test [5] and in test [7] was “inactive” throughout.
Regarding `Cn1cncc1C(N)(c1ccc(Cl)cc1)c1ccc2c(c1)c(-c1cccc(Cl)c1)cc(=O)n2C` (configuration not stated), the Potency in test [1] is 0.833 µM (active). Moreover, the Potency entry in test [6], in test [3], in test [5] and in test [7] was “inactive” in each case.
On to `CC1(C)CCCC2(C)C(C(=O)O)=CCC12` (configuration not stated), for which the Potency entry in test [1], in test [6], in test [3], in test [4], in test [5] and in test [7] was “inactive” throughout.
In the case of `COc1cc(O)c2c(c1)C1=CC(O)C(O)CC1(C)OC2=O` (configuration not stated), the Potency entry in test [1], in test [6], in test [3], in test [5] and in test [7] was “inactive” in each case.
Consider `Nc1nccn2c(C3CCC(C(=O)O)CC3)nc(-c3cc4cccc(Cl)c4[nH]3)c12` (configuration not stated), for which the Potency in test [1] was 1.15 µM (active) and 4.17 µM (active); in test [4], 6.7 µM (active). For the same compound, in test [6], the Potency result was “inactive”.
Consider `COc1c2c(c(C)c3c1C(=O)OC3)OC1(C)CC(O)C(C(C)(C)O)C(C)(CCC(=O)O)C1C2` (configuration not stated), for which the Potency entry in test [1], in test [6], in test [3], in test [5] and in test [7] was “inactive” in each case.
For the compound `COC(=O)CC(O)C1OC(c2ccccc2)C(O)C1O` (configuration not stated), the Potency result in test [1], in test [6], in test [3], in test [5] and in test [7] was “inactive” in each case. In addition, in test [4], the Potency was 8.44 µM (active).
As for `CC(C)(C)C(=O)CN1C(=O)[C@H](NC(=O)Nc2cccc(C(=O)O)c2)CN(C2CCCCC2)c2ccccc21`, the Potency entry in test [1], in test [6], in test [3], in test [4], in test [5] and in test [7] was “inactive” throughout.
Consider `O=C(c1cn(Cc2cncn2Cc2ccc(Br)cc2)cc1-c1cccc2ccccc12)N1CCOCC1`, for which the Potency in test [1] is 1.15 µM (active). Further, the Potency result in test [6], in test [3], in test [4], in test [5] and in test [7] was “inactive” in each case.
Turning to `COC1=CC(=O)CC(C)C12Oc1cc(OC)cc(O)c1C2=O` (configuration not stated), the Potency entry in test [1], in test [6], in test [3], in test [5] and in test [7] was “inactive” in each case.
As for `CC1CCCCN1S(=O)(=O)c1ccc(N2CCCC2=O)cc1` (configuration not stated), the Potency entry in test [1], in test [6], in test [3], in test [4], in test [5] and in test [7] was “inactive” in each case.
As to `C[C@H]1O[C@@H](O[C@H]2CC[C@@]3(C)C(CC[C@]4(C)C3CC=C3C5CC(C)(C)CC[C@]5(C(=O)O)CC[C@]34C(=O)O)C2(C)C)[C@H](O)[C@@H](O)[C@@H]1O` (some centres not stated), the Potency result in test [1], in test [6], in test [3], in test [5] and in test [7] was “inactive” throughout.
As for `C=CC/C=C\C/C=C\CCCCCCCc1cccc(O)c1C(=O)O`, the Potency result in test [1], in test [6], in test [3] and in test [5] was “inactive” each time.
In the case of `C=C(C)C(=O)O[C@H]1CC2=CC(C/C(C)=C\[C@H]3OC(=O)C(=C)[C@H]13)OC2=O` (some centres not stated), the Potency in test [1] is 3.58 µM (active). For the same compound, the Potency result in test [6], in test [3], in test [4], in test [5] and in test [7] was “inactive” each time.
In the case of `COC(=O)/C=C/C12COC(C)(C)C1C(O)C(OC(C)=O)C1(C)C2CCC2(C)C(c3ccoc3)OC(=O)C3OC321` (configuration not stated), the Potency entry in test [1], in test [6], in test [3] and in test [5] was “inactive” throughout.
With `Cc1[nH]nc(C(F)(F)F)c1Cc1sc2c(c1C(=O)N1C[C@](C)(O)CO1)c(=O)n(C)c(=O)n2C(C)C`, the Potency result in test [1], in test [6], in test [3], in test [4], in test [5] and in test [7] was “inactive” throughout.
